DT40 TDP1 CPT: DT40-hTDP1 cell growth loss with CPT. chicken DT40 Tdp1-/-;hTDP1 cells + 20 nM CPT, ATP luminescence, 48 h. hit rate 12% among 420,000. AID 686979. Potency, µM (doses to about 46.2 µM), inactives show at the highest dose activity change, negative = growth inhibition, usual class: inhibitors; further: on the % scale 0 is the no-effect control and ±100 the full control effect; nearly all actives have a fitted effect of over 55% in size
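Chicken DT40 Tdp1-/- cells complemented with human TDP1, 400 cells/well, exposed to compounds plus 20 nM camptothecin for at least 48 h at 37 C; viability read as ATP content by CellTiter-Glo luminescence.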
TGFb SMAD3 inh: blocks TGF-b signaling. HepG2 CAGA-GFP TGF-b/SMAD3 reporter, GFP fluorescence, 18 h; TGF-beta stimulated, 500 pg/mL final. Potency, µM (titrated, usually from 46.1 µM), for inactives: at the top dose activity, negative = inhibition, most hits filed as inhibitors. hit rate 1.2% among 410,000; further: on the % scale 0 is the no-effect control and ±100 the full control effect; nearly all actives have a fitted effect of over 65% in size
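HEPG2 CAGA-GFP cells (1000/well, DMEM with 1% FBS) were pre-incubated 2 h at 37 degrees C, given compound by pin tool, then stimulated with TGF-beta at 500 pg/mL final for 18 h before per-cell GFP fluorescence imaging.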
TDP1 cell noCPT: qHTS for Inhibitors of human tyrosyl-DNA phosphodiesterase 1 (TDP1): qHTS in cells in absence of CPT. AID 686978, 2013. Potency, µM (titrated, usually from 46.2 µM), without a hit: at the top dose activity change, negative = growth inhibition, actives largely listed as inhibitors. hit rate 15% among 420,000. DT40 Tdp1-/- hTDP1 cells, no CPT, ATP luminescence, 48 h; further: on the % scale 0 is the no-effect control and ±100 the full control effect; nearly all actives have a fitted effect of over 55% in size
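Cells were dispensed at 400 per well, compounds added by pin tool, plates incubated ≥48 hr at 37 °C, then CellTiter-Glo added for 30 min at room temperature before luminescence reading. Line: DT40 Tdp1-/- complemented with hTDP1; camptothecin omitted.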
HT1080 IDH1KD tx: kills HT-1080 cells with IDH1 knockdown | HT-1080 IDH1 knockdown viability, ATP luminescence, 48 h | Potency, µM (series often up to 46.1 µM), inactives show at the top dose activity, negative = toxicity, actives largely listed as cytotoxic | hit rate 2% among 360,000;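 further: 0% = DMSO wells and -100% = cell-free medium wells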
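HT-1080-IDH1KD cells (IDH1 knocked down), 750/well in RPMI with 5% FBS, treated with compound 48 h at 37 degrees C. Viability by CellTiter-Glo luminescence, normalised to DMSO and no-cell wells; concentration-response curves classed.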
HepG2 tox: counter-screen for TGF-b inhibitors: cytotoxicity in HepG2 cells; HepG2 CAGA-GFP viability, ATP luminescence, 18 h; Potency, µM (doses to about 46.1 µM), without a hit: at the top dose activity change, negative = cytotoxicity, actives largely listed as cytotoxic; hit rate 0.76% among 410,000; AID 588856
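CellTiter-Glo luminescence gave cytotoxicity after 18 hours at 37 degrees C. The cells were HepG2 CAGA-GFP in 1% FBS DMEM, stimulated with 500 pg/mL TGF-beta after compound addition. %Activity was normalised to no-cell wells (complete cell-killing) and DMSO (no toxicity), and curves were fitted and classified.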
HT1080NT lethal: kills 2HG-producing HT-1080-NT fibrosarcoma cells | hit rate 1.6% among 360,000 | HT-1080-NT fibrosarcoma viability, CellTiter-Glo ATP luminescence, 48 h | Potency, µM (series often up to 46.1 µM), without a hit: top-dose activity, negative = less viability, actives largely listed as cytotoxic | AID 686970;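 further: NT is the 2HG producing partner of a matched IDH1 knockdown line; 0% = DMSO-treated cells and -100% = media-only wells without cells; nearly all actives have a fitted effect of over 55% in size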
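Viability by CellTiter-Glo luminescence after 48 h compound exposure at 37C of HT-1080-NT cells (750/well, RPMI, 5% FBS). % activity scaled between DMSO wells and medium-only wells, then curve-fitted and categorized by curve class.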
* marks the source's active call; other numbers are inactive results; ? = inconclusive; · = no result given; [ ] = another dose, or the depositor's remark. Most compounds without a hit are left out; they make up all but 17% or so of the library. The call rests on the fitted dose curve; in most records, active means well fitted curve in the direction sought with a large enough effect; inconclusive means small, poorly fitted or top-dose-only effect, or another doubt; inactive means no such curve, though single readings can be large; an effect the other way counts as inactive or inconclusive. Potency means the concentration at half of the fitted maximal effect.

SMILES	DT40 TDP1 CPT	TGFb SMAD3 inh	TDP1 cell noCPT	HT1080 IDH1KD tx	HepG2 tox	HT1080NT lethal
Cn1cc(CN2CCCC(C(=O)c3cccs3)C2)c(-c2cccc(Cl)c2)n1 (centres undefined)	?	6%	16µM*	-15%	-19%	-20%
COc1ccc(N(C(=O)c2cccnc2)S(=O)(=O)c2ccc(Cl)cc2)cc1	?	0%	-15%	-4%	-31%	-10%
COc1cc(/C=N/Nc2ccccc2[N+](=O)[O-])cc(OC)c1O	?	-6%	6.5µM*	-22%	-2%	-19%
CC(C)C(c1nnnn1Cc1ccccc1)N(CCCO)Cc1cc2cc3c(cc2[nH]c1=O)OCO3 (centres undefined)	?	-1%	16µM*	-2%	-4%	-3%
CCCCNC(=O)C1CCN(S(=O)(=O)N2CCCCCC2)CC1	-3%	-2%	-12%	-5%	1%	-2%
N=c1n(CCO)c2ccccc2n1CCOc1ccccc1	?	-7%	?	-1%	-4%	-2%
O=C(Nc1cccc(F)c1)C1CCCN1S(=O)(=O)c1cccc2cccnc12 (centres undefined)	18µM*	-20%	?	0%	-5%	-10%
O=C(Cc1ccc(NC(=O)N2CCSc3ncccc32)cc1)NCc1cccc(Cl)c1	?	-7%	21µM*	·	-28%	·
CCOC(=O)c1c(NC(=O)c2ccc(Cl)cc2)csc1C	4%	8%	-13%	-2%	0%	1%
Cc1ccc(S(=O)(=O)N(C)/N=C/c2ccc(C(=O)O)cc2)cc1	-1%	7%	9%	1%	6%	2%
COc1ccc(NS(=O)(=O)c2cc(NC(=O)CCc3ccccc3)ccc2N2CCOCC2)cc1	?	4%	-22%	-9%	-5%	-13%
c1ccc(Cn2c3ccccc3c3nnc(SCCN4CCCCC4)nc32)cc1	23µM*	-8%	23µM*	5%	-9%	9%
CCCNC(=O)C1(C)CCCN(Cc2ccc(C(F)(F)F)cc2)C1 (centres undefined)	21µM*	2%	?	8%	-25%	?
O=C(CSC1CS(=O)(=O)c2cc([N+](=O)[O-])ccc21)NNC(=O)c1ccccc1 (centres undefined)	13µM*	?	21µM*	?	-72%	-4%
CC(=O)Nc1ccc(OCC(=O)N(CC(C)C)C2CCS(=O)(=O)C2)cc1 (centres undefined)	1%	?	-5%	9%	-30%	0%
O=c1c(-c2ccc(Br)cc2)[n+]([O-])c2ccccc2n1OCc1ccccn1	?	9%	?	15%	5%	4%
COc1cccc(OC)c1C(=O)Nc1ccc(Br)c(C(=O)c2ccccc2)c1	?	6%	16µM*	-2%	-21%	-29%
COc1cc(Cl)c(C)cc1NC(=O)CNC(C)c1ccccc1OC (centres undefined)	?	-11%	?	?	-19%	?
CCC1(C)Cc2ccccc2-c2nc3n(c(=O)c21)CC(C(=O)O)S3 (centres undefined)	3%	-2%	8%	5%	-10%	5%
COc1ccccc1C(=O)Nc1ccc(-c2nc3ccccc3s2)c(C)c1	?	?	?	·	-50%	·
O=C(NCc1cccs1)c1ccc(CSc2nc3cccnc3n2Cc2ccc(F)cc2)cc1	?	?	?	·	-36%	·
O=S(=O)(NCCc1nnc2ccc(SCc3cccc(Cl)c3)nn12)c1ccccc1	15µM*	?	18µM*	·	-29%	·
CCOC(=O)C1=CCN(S(=O)(=O)c2ccc(F)cc2)C1c1ccccc1 (centres undefined)	?	-18%	21µM*	6%	-18%	2%
